Assay outcomes from PubChem BioAssay.
A selection: hits, their analogues and other compounds. The true share with any hit is near 3.4%.
PAFAH1B2 inh: inhibitors of human PAFAH1B2; inhibition, % at 3.39 µM; P68402; recombinant PAFAH1B2, FP-rhodamine activity probe, fluorescence polarization; hit rate 1.2% among 340,000;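 active means inhibition above the mean of all tested compounds plus 3 SD, cut at about 24% in these data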;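 further: 0% = enzyme with DMSO and 100% = wells lacking PAFAH1B2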
PP1 counter: blocks human PP1-alpha phosphatase, a PP5 counter-screen; hit rate 0.9% among 320,000; purified PP1alpha, OMFP fluorescence; inhibition, % at 6.7 µM; P62136; AID 2235;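 active means inhibition above the mean inhibition of all tested compounds plus 3 SD, computed separately for each screening campaign, cut at about 15% in these data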
Target sequence (P62136 whole entry, looked up): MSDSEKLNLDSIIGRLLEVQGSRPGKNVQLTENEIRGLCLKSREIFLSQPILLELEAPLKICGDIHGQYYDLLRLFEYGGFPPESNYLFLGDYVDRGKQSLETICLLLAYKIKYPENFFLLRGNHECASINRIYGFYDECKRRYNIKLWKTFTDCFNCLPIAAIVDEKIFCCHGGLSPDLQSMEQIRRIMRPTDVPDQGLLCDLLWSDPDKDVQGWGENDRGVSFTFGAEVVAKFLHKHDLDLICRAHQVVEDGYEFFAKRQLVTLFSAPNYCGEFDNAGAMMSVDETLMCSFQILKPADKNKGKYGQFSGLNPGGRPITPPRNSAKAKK
PAFAH1B3 inh: inhibitors of human PAFAH1B3 | AID 492972 | Q15102 | inhibition, % at 3.39 µM | hit rate 0.28% among 340,000 | recombinant PAFAH1B3, FP-rhodamine probe, fluorescence polarization;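 active means inhibition above the screen-wide average of all tested compounds plus 3 SD, cut at about 25% in these data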;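 further: 0% = enzyme with DMSO only and 100% = wells lacking PAFAH1B3 protein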
pPAFAH FP inh: inhibitors of human plasma PAF acetylhydrolase (pPAFAH) | Q13093 | recombinant pPAFAH, FP-rhodamine probe fluorescence polarization | inhibition, % at 3.39 µM | hit rate 1.5% among 330,000;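 active means inhibition above the mean inhibition across the screen plus 3 SD, cut at about 25% in these data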;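 further: inhibitors block binding of the rhodamine activity-based probe so polarization drops; 0% = enzyme with DMSO and 100% = wells lacking pPAFAH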
PP5 primary: blocks human protein phosphatase 5 activity; P53041; purified PP5c, OMFP substrate fluorescence; inhibition, % at 6.7 µM; hit rate 0.18% among 320,000; AID 1987;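 active means inhibition above the campaign's mean inhibition across all tested compounds plus 3 SD, cut at about 9.5% in these data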;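 further: 0% = DMSO only and 100% = 100 µM cantharidin control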
PAFAH2 inh: inhibitors of human PAFAH2 | Q99487 | recombinant PAFAH2, FP-rhodamine activity probe, fluorescence polarization | inhibition, % at 3.39 µM | hit rate 0.99% among 340,000;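 active means inhibition above the mean over all tested compounds plus 3 SD, cut at about 30% in these data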;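 further: inhibitors block probe labeling of enzyme so polarization drops; 0% = enzyme with DMSO and 100% = wells lacking PAFAH2 protein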
PP1 inh confirm: confirmation of human PP1 phosphatase inhibitors. shares compounds with PP1 counter. purified PP1alpha, OMFP substrate fluorescence. inhibition, % at 6.7 µM. hit rate 52% among 1,900. AID 2358;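 active means mean PP1 inhibition above a set limit taken from the earlier primary screen, cut at about 15% in these data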
PP5 counter: inhibits human PP5 phosphatase in PP1 counter-screen | shares compounds with PP1 counter | purified PP5c, OMFP fluorescence | inhibition, % at 6.7 µM | hit rate 4% among 1,900;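 active means mean PP5 inhibition over triplicate wells above about 9.5% taken from the earlier PP1 screen, limit read from the data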
pPAFAH confirm: confirmation of human plasma PAF acetylhydrolase (pPAFAH) inhibitors; recombinant pPAFAH, FP-Rh probe fluorescence polarization; AID 463230; hit rate 72% among 2,300; shares compounds with pPAFAH FP inh; inhibition, % at 3.39 µM;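 active means mean inhibition of the triplicate above the hit cutoff set for the earlier primary screen, cut at about 25% in these data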;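 further: 0% = enzyme with DMSO and 100% = wells lacking pPAFAH enzyme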
* marks the source's active call; other numbers are inactive results; · = not tested or not shown; ! = not confirmed by another sample.

SMILES | PAFAH1B2 inh | PP1 counter | PAFAH1B3 inh | pPAFAH FP inh | PP5 primary | PAFAH2 inh | PP1 inh confirm | PP5 counter | pPAFAH confirm
N#Cc1ccc(CN2CCN(C(=O)c3ccc(S(=O)(=O)N4CCCCCC4)cc3)CC2)cc1 | 1 | 0 | 9 | -3 | 1 | 15 | · | · | ·
COc1ccc2nc(SCC(=O)N(C)CC(=O)Nc3ccc(F)cc3)[nH]c2c1 | 7 | -4 | 10 | 1 | -1 | 3 | · | · | ·
CC(=O)c1ccc(NC(=O)c2ccc3nc(-c4ccco4)c(-c4ccco4)nc3c2)cc1 | 6 | 34* | 23 | 62* | -3 | 15 | 25* | 8 | 50*
Nc1c(C(=O)Nc2nc3ccccc3s2)sc2nc(-c3cccs3)ccc12 | 9 | 31* | 6 | 50* | 1 | 18 | 32* | -1 | 43*
Cc1ccc(S(=O)(=O)n2nc(OC(=O)c3c(-c4ccccc4Cl)noc3C)cc2N)cc1 | 11 | 0 | 11 | -6 | 2 | 1 | · | · | ·
Cc1ccc(SCC(=O)OCC(=O)Nc2ccc3[nH]c(=O)[nH]c3c2)cc1C | 2 | -7 | 6 | 0 | -2 | 1 | · | · | ·
O=C(CN1CCN(S(=O)(=O)c2ccccc2)CC1)NC1CC1 | 6 | -1 | 3 | -3 | 2 | -9 | · | · | ·
COc1ccc(C)cc1Nc1n[n+](-c2ccccc2)c(-c2ccc(OC)c(OC)c2OC)s1 | -1 | -2 | 11 | 10 | 2 | 6 | · | · | ·
Cc1ccc(S(=O)(=O)N2CCN(c3ccccc3)CC2)c(C)c1 | 0 | 6 | 7 | -2 | 6 | 1 | · | · | ·
O=c1cc(-c2ccc(C3CCCCC3)cc2)[nH][nH]1 | 15 | 18* | 6 | 35* | 3 | 9 | -2 | -4 | 5
CN(c1ccccc1)c1ccc(/C=C(\CCC(=O)O)c2nc3ccccc3s2)cc1[N+](=O)[O-] | 89* | 26* | -3 | 54* | 7 | 32* | 15 | -3 | 58*
O=C(c1ccc2nc(-c3ccco3)c(-c3ccco3)nc2c1)N1CCN(c2ncccn2)CC1 | 2 | 33* | 21 | 49* | 2 | 14 | 8 | 6 | 13
Cc1ccc(C)c(Cn2nnc3c(=O)[nH]c(C4CCN(S(=O)(=O)c5ccc(S(=O)(=O)NC6CC6)cc5)CC4)nc32)c1 | -6 | 18* | -13 | 42* | 5 | -29 | 15* | 5 | 47*
CCN(CC(=O)Nc1ccc(NC(C)=O)cc1)C(=O)c1cc(-c2ccccc2Cl)nc2ccccc12 | 4 | · | 8 | · | · | 1 | · | · | ·
O=C1C=C(O)c2c(O)cc(O)c(O)c2C1=O | 19 | 57* | 40* | 85* | 4 | 45* | 37* | -7 | 52*
O=C(NCc1ccccc1)c1ccc2nc(-c3ccco3)c(-c3ccco3)nc2c1 | 15 | 28* | 12 | 71* | 2 | 29 | 8 | 7 | 58*
COc1ccc(Cl)cc1NC(=O)c1nnn(CC(=O)Nc2ccc(OC)c(OC)c2)c1N | 0 | -1 | 2 | 4 | 0 | 5 | · | · | ·
COc1ccccc1NC(=O)CSc1sc2c(O)cc(=O)[nH]c2c1C#N | 11 | 20* | 14 | 39* | -1 | 17 | 0 | -2 | 12
COc1ccc(C)cc1NC(=O)C1CCN(S(=O)(=O)c2ccc3c(c2)C(C)(C)C(=O)N3C)CC1 | 0 | 1 | 1 | -7 | -3 | 1 | · | · | ·
Cc1ccc(Cl)cc1NC(=O)CSc1sc2c(O)cc(=O)[nH]c2c1C#N | 7 | 8 | 18 | 20 | -1 | 9 | · | · | ·
O=c1c2c([nH]c3ccccc13)CCCC2 | 5 | -3 | 6 | -2 | 0 | 2 | · | · | ·
Cc1cc(C)cc(OCC(=O)Nc2ccc(N3CCCC3)cc2)c1 | -2 | 19* | 3 | 36* | 0 | 8 | -9 | -2 | 30*
CC(C)=CCc1c(O)cc2oc3c(CC=C(C)C)c(O)c(O)c(CC=C(C)C)c3c(=O)c2c1O | 11 | 39* | 30* | 59* | 4 | -16 | 33* | 0 | 56*
COc1ccc(-n2cccc2/C=C2\C(=N)N3N=C(c4ccco4)SC3=NC2=O)cc1 | 0 | 38* | -7 | 47* | 4 | 27 | 30* | -1 | 63*
